Laboratory results from PubChem BioAssay (NCATS).
Results filed as inconclusive are left out. Entries that show only a call come without a potency. The source made the active and inactive calls. Calls follow the shape of the dose curve; as a rule, active = well fitted cell-killing curve with a large enough effect; inconclusive = small, poorly fitted or top-dose-only effect, or effect the other way; inactive = flat fitted curve, though single readings scatter.

System: CAOV3
Assay: Primary qHTS to identify gynecologic anti-cancer compounds using libraries of approved drugs and bioactive compounds (AID 1345084); also: nearly all actives have a fitted effect of over 55% in size
Details: Gynecologic cancer cell panel viability, ATPlite luminescence, 48 h; series mostly up to 57.5 µM
Text: National Center for Advancing Translational Sciences [NCATS] Assay Overview: Chemotherapeutic drug responses vary from cancer to cancer and from patient to patient. These variations could be caused by a number of factors including patient genomic background, tumor mutations, tumor heterogeneity, and aspects of drug treatment. Chemotherapeutic drug resistance is also a common issue and can lead to ineffective treatment and patient death. Here we have profiled the cell killing effects of thousands of compounds to characterize the responses in three gynecological cancers, identify cancer-selective compounds, and understand the diversity of responses to these compounds from pan-cancer suppressors to single cell line selective compounds. In this assay, we screened a 7,914 compound drug library that included approved drug and bioactive compounds in six ovarian, three cervical, and […] placental cancer cell lines using the ATPlite assay for cell viability. […] The cervical cancer cell lines included HeLa, Ca Ski, and C-33 A. The placental cancer cell lines included JEG-3. HEK 293T cells were used as the control cell line to determine the selectivity index. ATPlite is a luminescence based assay reliant on the conversion of a luciferase substrate to light in the presence of ATP. As a cytotoxic compound will suppress growth and decrease the number of cells, the concentration of ATP will decrease, and less light signal will be detected in the well.
Assay Protocol Summary: 1,000 cells in 4 uL of media were dispensed into white, solid bottom 1536-well plates using a Multidrop Combi (Thermo Scientific). The Assay plates were incubated for 16 hours at 37 C with 5% CO2 in assay plates, followed by the addition of 23 nL of DMSO or drug dissolved in DMSO. Each compound was assayed in five concentrations (0.092, 0.46, 2.3, 11.5, and 57.5 uM), using the automated Wako 1536 Pin Tool workstation and incubated at 37 C with 5% CO2 48 hours. 4 uL of ATPlite, the ATP monitoring reagent, was then added to the each well of the assay plates using the Multidrop Combi reagent dispenser followed by incubation for 15 minutes at room temperature. The resulting luminescence was measured using the ViewLux plate reader.
Potency is read from the fitted curve at half-maximal effect.

| SMILES | Potency |
| --- | --- |
| CC(O)(C#Cc1ccc2c(c1)N(c1nc(N)ncc1Cl)CC2)c1nccs1 (stereo not drawn) | inactive |
| CN1CCc2c(c3ccccc3n2Cc2ccc(C(=O)NO)cc2)C1 | inactive |
| CCCCOc1ccc(C(=O)Nc2ccc(F)cc2F)cc1 | inactive |
| CC1=C(C(=O)Nc2cc3cn[nH]c3cc2F)C(c2ccc(Cl)cc2F)N=C(c2ccnc(Cl)c2)N1 (stereo not drawn) | inactive |
| C=CC(=O)Nc1ccc2ncnc(Nc3ccc(OCc4cccc(F)c4)c(Cl)c3)c2c1 | 35.5 µM (active) |
| FC(F)(F)c1ccc(Nc2nc3ccc(Oc4ccnc(-c5ncc(C(F)(F)F)[nH]5)c4)cc3[nH]2)cc1 | inactive |
| CC(C)n1cnc2c(NCCc3ccc(O)cc3)nc(-c3csc4ccccc34)nc21 | inactive |
| COc1ccc(S(=O)(=O)Nc2cccnc2Nc2ccc(O)cc2)cc1 | inactive |
| O=C(Nc1ccc(Oc2ccnc3[nH]ccc23)c(F)c1)c1cccn(-c2ccc(F)cc2)c1=O | inactive |
| Cn1cnc2c(F)c(Nc3ccc(Br)cc3F)c(C(=O)NOCCO)cc21 | inactive |
| Cc1ccccc1C(=O)Nc1ccc(C(=O)N2CCCC(O)c3cc(Cl)ccc32)c(C)c1 (stereo not drawn) | inactive |
| C[C@H]1[C@@H](OC(=O)CCC(=O)O)O[C@@H]2O[C@@]3(C)CC[C@@H]4[C@H](C)CC[C@@H]1[C@@]24OO3 | inactive |
| O=C(O)c1ccc(Nc2ncc3c(n2)-c2ccc(Cl)cc2C(c2c(F)cccc2F)=NC3)cc1 | inactive |
| Cc1ccc(-n2[nH]c(C)c(N=Nc3cccc(-c4cccc(C(=O)O)c4)c3O)c2=O)cc1C | inactive |
| C[N+]1(C)[C@@H]2C[C@@H](OC(=O)C(O)(c3cccs3)c3cccs3)C[C@H]1[C@@H]1O[C@@H]12 | inactive |
| CCOC(=O)[C@@H](N)Cc1ccc(-c2cc(O[C@H](c3ccc(Cl)cc3-n3ccc(C)n3)C(F)(F)F)nc(N)n2)cc1 | inactive |
| CCC[C@H]1C[C@H](C(=O)N[C@@H]([C@@H]2O[C@@H](SC)[C@@H](O)[C@@H](O)[C@@H]2O)[C@H](C)Cl)N(C)C1 | inactive |

| SMILES | Potency |
| --- | --- |
| CCN(CC)Cc1ccc2cc(COC(=O)Nc3ccc(C(=O)NO)cc3)ccc2c1 | 7.94 µM (active) |
| O=C(Nc1cc2cc[nH]c2cn1)c1ccccc1 | 1.78 µM (active) |
| Oc1ccc([C@@H]2Oc3ccc(O)cc3[C@@H]3CCC[C@@H]32)cc1 | inactive |
| Cc1cnc(Nc2ccc(CN3CCOCC3)cc2)nc1Nc1cccc(S(=O)(=O)NC(C)(C)C)c1 | 7.94 µM (active) |
| N[C@H]1CN(c2c(F)cc3c(=O)c(C(=O)O)cn(C4C[C@@H]4F)c3c2Cl)CC12CC2 (stereo partly drawn) | inactive |
| c1cncc(CN2CCC(n3ncc4c(N5CCOCC5)nc(-c5ccc6[nH]ccc6c5)nc43)CC2)c1 | 28.2 µM (active) |
| CN(C)CC(=O)N1CCC(c2ccc(NC(=O)c3ncc(C#N)[nH]3)c(C3=CCCCC3)c2)CC1 | inactive |
| CCn1c(=O)c2c(nc(C=Cc3ccc(OC)c(OC)c3)n2C)n(CC)c1=O | inactive |
| CS(=O)(=O)N1CCc2c(-c3cnc(N)nc3)nc(N3CCOCC3)nc21 | inactive |
| Cc1cn([C@@H]2O[C@H](CO)[C@@H](O)[C@H]2F)c(=O)[nH]c1=O | inactive |
| Nc1ccn(C2CO[C@H](CO)O2)c(=O)n1 (stereo partly drawn) | inactive |
| C[C@H](O)[C@@H]1C(=O)N2C(C(=O)O)=C(S[C@@H]3CN[C@H](CNS(N)(=O)=O)C3)[C@@H](C)[C@@H]12 | inactive |
| CC1(C)O[C@@H]2C[C@H]3[C@@H]4CCC5=CC(=O)C=C[C@]5(C)[C@@H]4[C@@H](O)C[C@]3(C)[C@]2(C(=O)CO)O1 | inactive |
| c1ccc2c(Oc3nc(Nc4ccc(N5CCOCC5)cc4)c4ncn(C5CCCCC5)c4n3)cccc2c1 | inactive |
| CC(C)C[C@H](NC(=O)[C@@H](NC(=O)c1cccc(-c2ccccc2)n1)[C@@H](C)O)B(O)O | 0.282 µM (active) |
| Cc1coc2c1C(=O)C(=O)c1c-2ccc2c(C)cccc12 | inactive |
